Results on 104 molecules are retold here after PubChem BioAssay AID371 (SRMLSC, 2006).

About 280 (8.5%) of roughly 3,300 compounds were called active.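 The calls were made as follows: active = mean growth inhibition over the two runs of 50% or more; inactive = mean growth inhibition under 50%.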 Many of the other results were omitted from the sample, so actives are more common in it than they were.

The test in a line: A549 NSCLC cell proliferation inhibitors – ATP luminescence, human non-small cell lung line, primary screen (AID 371).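 Also: compound exposure lasted 72 h before the ATP read; 0% = untreated cell signal and 100% = no luminescence left.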 As to conditions: at 10 µM, stronger effect = higher value.
Take `O=C1NC2c3ccccc3C(=O)N2c2c1cnn2-c1ccccc1` (centres undefined): the growth inhibition is 36.6% (inactive).
To `CC(=O)Nn1cnc2c(c1=O)C1(CCCC1)Cc1ccccc1-2` belongs 16.8% (inactive); to `CN(C)CCCOC(=O)C1c2ccccc2Oc2ccccc21`, 8.41% (inactive); to `CC1(C)Cc2c(sc3ncn4nnnc4c23)CO1`, 0.79% (inactive).
Regarding `Cc1cc(C)n(CC2CC(=O)N(c3ccc(Cl)c(Cl)c3)C2=O)n1` (centres undefined), the growth inhibition is 0.6% (inactive).
To `OCCOCCN1CCN(C(c2ccccc2)c2ccc(Cl)cc2)CC1` (centres undefined) belongs 1.66% (inactive); to `CCOC(=O)c1c(C)n(C)c2ccc(OC)c(NC(=O)CN3CCN(Cc4ccccc4)CC3)c12`, 12.1% (inactive); to `COC(=O)CSc1nc(C)c(Oc2ccccc2)c(=O)[nH]1`, -3.23% (inactive).
The result for `CCOC(=O)c1oc2cc(O)cc(C)c2c(=O)c1-c1cscn1` reads 4.18% (inactive).
With `CC(C)CN1C(=O)NC(NC(=O)c2cccnc2)(C(F)(F)F)C1=O` (centres undefined), the growth inhibition was -0.36% (inactive).
The result for `CCC(NC(=O)Nc1nccs1)(C(F)(F)F)C(F)(F)F` reads 2.27% (inactive); that for `CCNc1nc(NC(C)C)nc(N(C#N)C(C)C(=O)N(C)C)n1` (centres undefined), 2.18% (inactive); that for `COC(=O)C1=C(N)Oc2cc(C)oc(=O)c2C1c1ccncc1` (centres undefined), -1.55% (inactive).
Consider `CC1(C)Cc2c(oc3ncn4ncnc4c23)CO1`, for which the growth inhibition is 0.31% (inactive).
To `CC(COc1ccccc1)N(CCCl)Cc1ccccc1` (centres undefined) belongs 54.1% (active).
`COC(=O)c1ccc(=O)n(Cc2ccc3c(c2)OCO3)c1`: the growth inhibition was 8.75% (inactive).
To `COc1ccc(C(=O)CSC2=C(C#N)C3(CCCCC3)C(C#N)=C(N)N2)cc1` belongs 49.2% (inactive); to `COc1nnnc2c1sc1nc(N3CCOCC3)c3c(c12)CC(C)(C)OC3`, -0.53% (inactive); to `c1cc2c(cc1C1=Nn3c(nnc3C3CCCCC3)SC1)OCO2`, 50.2% (active).
To `CC(=O)C(=[N+]=[N-])C(=O)NCc1ccccc1` belongs -2.8% (inactive); to `Cc1nn(CC(N)=O)c(=O)c2ccccc12`, 25.7% (inactive).
The result for `COc1cccc(OC)c1OCCN1CCN(C(=O)c2ccco2)CC1` reads 2.2% (inactive).
As for `N/C(=N\c1nc2ccccc2o1)NC(=O)c1ccccc1NC(=O)c1ccccc1`, the growth inhibition was 69.5% (active).
The result for `Clc1ccc(-n2ncc3c(NCc4ccccn4)ncnc32)cc1` reads 12.7% (inactive).
With `COc1ccc2[nH]c(C)c(C(=O)CN3CCN(C(=O)c4ccco4)CC3)c2c1`, the growth inhibition was 7.48% (inactive).
`CCCCCCn1c(SCCN2CCOCC2)nc2c1c(=O)[nH]c(=O)n2C`: the growth inhibition was 7.31% (inactive).
Take `O=C(CCC1CCCC1)N1CCC(N2CCN(c3ccccc3)CC2)CC1`: the growth inhibition was 17.9% (inactive).
To `Cc1cc(OCC(=O)Nn2cnnc2)ccc1Br` belongs 4.24% (inactive); to `Cn1nnnc1-c1cc(Br)ccc1NC(=O)c1ccccc1`, 10.8% (inactive).
For `COCCNc1nc2c(c(=O)n(Cc3ccc(OC)cc3)c(=O)n2C)n1C`, the growth inhibition is 12.2% (inactive).
In the case of `CC(NC(=O)Nc1ncccn1)(C(F)(F)F)C(F)(F)F`, the growth inhibition was 0.51% (inactive).
Consider `O=C(Nc1ccc2c(c1)OCO2)c1cc2n(n1)C(C(F)(F)F)CC(c1ccccc1)N2` (centres undefined), for which the growth inhibition was 10.4% (inactive).
With `CNC(=O)c1cc2c(ccc3ccccc32)oc1=N`, the growth inhibition is 9.88% (inactive).
Take `COc1ccc2[nH]c3c(N4CCN(Cc5ccc6c(c5)OCO6)CC4)ncnc3c2c1`: the growth inhibition was 76.3% (active).
With `COc1ccccc1C1/C(=C(/O)c2ccc(C)cc2)C(=O)C(=O)N1CCN1CCOCC1` (centres undefined), the growth inhibition is 2.55% (inactive).
To `CC1CCc2cc(F)cc3c(O)c(C(=O)NCC4CCCO4)c(=O)n1c23` (centres undefined) belongs 61.9% (active).
The result for `CC12CCC(=O)N1c1c(sc3nc(N4CCOCC4)c4c(c13)CCCC4)C(=O)N2` (centres undefined) reads 4.33% (inactive); that for `O=c1/c(=C\c2cccn2-c2ccccc2)sc2nc3ccccc3n12`, 26.5% (inactive).
On to `CC(C)COc1ccc(C(=O)OCCN2CCOCC2)c(O)c1`, for which the growth inhibition is 12.1% (inactive).
To `COC(=O)c1ccccc1OCc1cccc(C)n1` belongs 6.89% (inactive); to `CCC(=O)Nc1ccc(-c2nnc(-c3ccccc3)o2)cc1`, 33.7% (inactive).
The result for `CC1(C)CC(=O)C(C=N)=C(O)C1` reads 1.41% (inactive).
To `C=CCn1c(SCC(=O)OC)nc2sc3c(c2c1=O)CCN(C)C3` belongs 0.89% (inactive).
Consider `CCOC(=O)c1cc2cc(OC)ccc2[nH]1`, for which the growth inhibition is 15.9% (inactive).
Turning to `CCOC(=O)c1n[nH]c2ccccc12`, the growth inhibition is -3.73% (inactive).
To `c1ccc(CN2CCN(c3ncnc4c3[nH]c3ccccc34)CC2)cc1` belongs 63% (active); to `CCOC(=O)c1[nH]c2cc3c(cc2c1NC(=O)CN1CCc2ccccc2C1)OCO3`, 12.5% (inactive); to `CC[C@]1(O)C[C@@H]2CN(CCc3c([nH]c4ccccc34)[C@@](C(=O)OC)(c3cc4c(cc3OC)N(C)[C@H]3[C@@](O)(C(=O)OC)[C@H](OC(C)=O)[C@]5(CC)C=CCN6CC[C@]43[C@@H]65)C2)C1`, 71.8% (active).
The result for `Cc1cc(C)c2c(N)c(C(=O)c3ccccc3)oc2n1` reads 19.9% (inactive); that for `CN1CCN(CCCN2c3ccccc3Sc3ccc(Cl)cc32)CC1`, 0.16% (inactive).
`CCOc1ccc(S(=O)(=O)NC(C)(C)C)cc1-c1nc2c(C(C)(C)C)nn(C)c2c(=O)[nH]1`: the growth inhibition is 62.9% (active).
With `O=C(NCCCNCc1ccccc1)/C(=N\O)c1ccccc1`, the growth inhibition is 1.98% (inactive).
The result for `COc1cc(-c2nn3c(-c4ccccn4)nnc3s2)cc(OC)c1OC` reads -8.06% (inactive); that for `O=C1CC(NCc2ccc3c(c2)OCO3)C(=O)N1Cc1ccc2c(c1)OCO2` (centres undefined), 0.14% (inactive).
The result for `COc1cc(C2Nc3cccc4cccc(c34)N2)cc(OC)c1OC(C)=O` reads 68.5% (active).
For the molecule `CCOc1cccc(-c2nnc3sc(-c4cccs4)nn23)c1`, the growth inhibition is 2.48% (inactive).
The result for `Cc1ccc2c(c1)[C@@H]1CN(C)CC[C@@H]1N2S(=O)(=O)c1ccc(F)cc1` reads 10.7% (inactive).
To `COc1cccc(-c2nc(NCC3CCCO3)c3ccccc3n2)c1O` (centres undefined) belongs 83.8% (active).
The result for `CN(Cc1ccccc1)Cc1c[nH]c2ccccc12` reads 5.38% (inactive); that for `CCCCc1nc(NCC2CCCO2)c(C#N)c2c1COC(C)(C)C2` (centres undefined), 13.2% (inactive); that for `COCCOC(=O)c1c(C)oc2ccc(OC(=O)COc3c(F)c(F)c(F)c(F)c3F)cc12`, 5.03% (inactive).
`COc1ccc(/C(O)=C2\C(=O)C(=O)N(c3cc(C)on3)C2c2ccccc2OC)cc1` (centres undefined): the growth inhibition was -10.7% (inactive).
With `CNS(=O)(=O)c1cccc2nsnc12`, the growth inhibition is -11.4% (inactive).
The result for `COc1cccc(N2CCN(c3ncnc4c3[nH]c3ccc(F)cc34)CC2C)c1` (centres undefined) reads 93% (active).
The result for `CC(C(=O)N(C)C)N(C#N)c1nc(N(C)C)nc(N(C)C)n1` (centres undefined) reads 3.51% (inactive).
On to `Cc1nnc(SCC(=O)N2CCC(C(N)=O)CC2)s1`, for which the growth inhibition is -21.6% (inactive).
To `COc1cc(-n2c3nc4ccccc4nc3c3c(=O)n(Cc4ccco4)cnc32)cc(OC)c1OC` belongs 4.1% (inactive); to `C=CCN(C(=O)CCC(=O)O)C1CC(=O)N(c2ccc(OCCC)cc2)C1=O` (centres undefined), 34.7% (inactive); to `CCCCNc1nc2c(c(=O)n(C)c(=O)n2C)n1Cc1cccc(OC)c1`, 59.5% (active).
`CCc1[nH]c(=O)c(C#N)c2c1CCCC2`: the growth inhibition is 2.12% (inactive).
Take `Cc1cccc(NC(=O)c2cc(N3CCOCC3)nc3ccccc23)c1`: the growth inhibition was 2.86% (inactive).
For `CCOP(=O)(c1ccccc1)c1nc(-c2ccccc2C)oc1N1CCCCC1` (centres undefined), the growth inhibition was 90.3% (active).
For the molecule `N#Cc1c(-c2ccccc2Cl)cc(C2CC2)nc1N`, the growth inhibition is 11.8% (inactive).
As to `c1ccc2c(N3CCCCC3)nc(N3CCCCC3)nc2c1`, the growth inhibition was 25.8% (inactive).
`CC(=O)/C(C#N)=C1\NC(=O)C(Cc2ccccc2Cl)S1` (centres undefined): the growth inhibition was 61.9% (active).
The result for `COC(=O)/C(C#N)=C1/SC=C(C)N1c1ccccc1` reads 4.54% (inactive); that for `N/C(CCCN1CCCCC1)=N/O`, -8.24% (inactive); that for `CCN(CC)CCNC(=O)c1ccccc1N`, 2.63% (inactive).
With `CCn1cc(C(=O)NCCCN(C)C)c(=O)c2cc(F)c(N3CCN(C)CC3)cc21`, the growth inhibition was 8.61% (inactive).
For `COC(=O)CSc1nc2c(c(=O)n(C)c(=O)n2C)n1CCC(C)C`, the growth inhibition was -2.98% (inactive).
For the molecule `COc1ccccc1Nc1ncnc2c1cnn2-c1cccc(C)c1`, the growth inhibition was 6.73% (inactive).
To `CSc1nc(N)nc(SCC(=O)CC(=O)OC(C)C)c1C#N` belongs 7.59% (inactive); to `CCN(CC)C(=O)COn1c(SCC(=O)N(CC)CC)nc2ccccc2c1=O`, -4.27% (inactive).
On to `N#C/C(C(=O)NCc1ccco1)=C1/SC(Cc2ccc(Cl)cc2)C(=O)N1c1ccccc1` (centres undefined), for which the growth inhibition was 5.74% (inactive).
The result for `CN(C)CC(O)COc1cccc(OCC(O)CN(C)C)c1` (centres undefined) reads 2.88% (inactive); that for `c1ccc(CSc2nnc(SCc3ccccn3)s2)nc1`, -7.61% (inactive).
The result for `CCCCOC(=O)C(C)c1c(C)[nH]c(=S)[nH]c1=O` (centres undefined) reads 5.11% (inactive).
Consider `CN1CCN(CCCN2c3ccccc3Sc3ccc(C(F)(F)F)cc32)CC1`, for which the growth inhibition was 93.1% (active).
To `Cc1coc2c(O)cc3c(c12)OC1(N2CCCCC2)C(=O)NCCCC31` (centres undefined) belongs 91.4% (active).
The result for `Fc1ccc2[nH]c3c(N4CCN(c5ccccc5)CC4)ncnc3c2c1` reads 90.1% (active); that for `Cc1nc2sccn2c(=O)c1CCN1CCC(=C(c2ccc(F)cc2)c2ccc(F)cc2)CC1`, 92.5% (active).
As to `CC1(C)Cc2c(sc3c4nnnn4c4nnnn4c23)CO1`, the growth inhibition was 62.4% (active).
Regarding `COC(=O)CSc1nc(N)nc(C)c1Br`, the growth inhibition is 0.51% (inactive).
The result for `CC1(C)Cc2c(C#N)c(N3CCOCC3)nc(Cc3ccccc3)c2CO1` reads 16.7% (inactive); that for `CCCCOc1ccc(C(=O)Nn2cnnc2)cc1`, -2.48% (inactive); that for `CCc1ccc(NC(=O)CSC2=C(C#N)C(c3ccc4c(c3)OCO4)CC(=O)N2)cc1` (centres undefined), 8.25% (inactive).
With `CCN1CCCC1Cn1cnc2c([nH]c3ccc(C)cc32)c1=O` (centres undefined), the growth inhibition is 6.64% (inactive).
To `COc1cccc(-c2nc(NCc3ccco3)c3ccccc3n2)c1O` belongs 9.14% (inactive).
The result for `CN1CCN(C2=Nc3cc(Cl)ccc3Nc3ccccc32)CC1` reads 26% (inactive); that for `COc1cccc(C(=O)N2CCN(Cc3ccccn3)CC2)c1OC`, -2.78% (inactive).
With `[N-]=[N+]=CC(=O)c1ccnc(C(=O)C=[N+]=[N-])c1`, the growth inhibition is 23.6% (inactive).
As for `CN(C)CC(O)COc1ccc(C(C)(C)c2ccc(OCC(O)CN(C)C)cc2)cc1` (centres undefined), the growth inhibition is 89.2% (active).
`Brc1cccc(-c2cnc3n2CCCCC3)c1`: the growth inhibition is 24.1% (inactive).
Consider `CSC1=C(C#N)C(C)CC(=O)N1` (centres undefined), for which the growth inhibition was -1.22% (inactive).
